This note sets out measurements from PubChem BioAssay (EPA / NIEHS).

Molecules are shown by their SMILES. Results filed as inconclusive are left out. Active and inactive are the calls of the source. How the source made its calls: active means hit-call score of the fitted dose curve at least 0.9, where 1 is the maximum; inconclusive means response in the unintended direction; inactive means score below 0.9.

The target of the assay is Cellular tumor antigen p53 (Homo sapiens) (UniProt P04637). Put plainly: TOX21_p53_BLA_p3_ratio: Tox21 HCT-116 p53 Agonism Beta-lactamase Assay, Ratio, Phase 3 (AID 2283596). The source says: TOX21_p53_BLA_p3 is a cell-based, single-readout assay that uses HCT116, a human intestinal cell line, […] in a 1536-well plate.TOX21_p53_BLA_p3_ratio is an assay readout measuring reporter gene via receptor activity and designed using inducible reporter (beta lactamase induction) detected with GAL4 b-lactamase reporter gene. The signal is derived from the ratio of cleaved (ch2) to uncleaved (ch1) reporter gene substrate used as the measure of target activity.Data from the assay component TOX21_p53_BLA_p3_ratio was analyzed into 1 assay endpoint. This assay endpoint, TOX21_p53_BLA_p3_ratio, was analyzed in the positive analysis fitting direction relative to DMSO as the negative control and baseline of activity. Using a type of inducible reporter, gain-of-signal activity can be used to understand changes in the reporter gene as they relate to the gene TP53. Furthermore, this assay endpoint can be referred to as a primary readout, because this assay has produced multiple assay endpoints where this ratio serves a reporter gene function to understand target activity. To generalize the intended target to other relatable targets, this assay endpoint is annotated to the DNA binding intended target family, where the subfamily is tumor suppressor.
Sequence of Cellular tumor antigen p53 (Homo sapiens) (P04637 whole entry, looked up, the tested form may be a part): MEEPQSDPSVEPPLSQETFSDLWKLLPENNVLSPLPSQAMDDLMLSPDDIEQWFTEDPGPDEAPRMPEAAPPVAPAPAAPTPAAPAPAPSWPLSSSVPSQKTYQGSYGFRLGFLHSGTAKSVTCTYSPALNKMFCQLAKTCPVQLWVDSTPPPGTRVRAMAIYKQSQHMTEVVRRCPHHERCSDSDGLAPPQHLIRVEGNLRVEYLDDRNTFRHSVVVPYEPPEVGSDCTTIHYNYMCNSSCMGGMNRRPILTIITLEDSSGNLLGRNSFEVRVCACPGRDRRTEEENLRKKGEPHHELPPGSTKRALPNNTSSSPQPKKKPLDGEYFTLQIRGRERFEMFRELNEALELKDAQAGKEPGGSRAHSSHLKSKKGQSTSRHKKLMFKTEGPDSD
Thawing Method: Place 14 mL of pre-warmed thaw medium into a 15 mL of conical tub. Remove the vial of cells to be thawed from liquid nitrogen and thaw rapidly by placing at 37C in a water bath with gentle agitation for 1-2 minutes. Decontaminate the vial by wiping with 70% ethanol before opening in a biological safety cabinet. Transfer the vial contents drop-wise into 14 mL of thaw medium in a sterile 15-mL conical tub. Centrifuge cells at 900 rpm for 4 minutes and resuspend in thaw medium. Transfer contents to the T75 tissue culture flask containing Thaw Medium and place flask in a humidified 37C/5% CO2 incubator. Switch to growth medium at first passage.Propagation Method: Aspirate medium, rinse once in DPBS, add 0.25% Trypsin/EDTA and swirl to coat the cell evenly. Add an equal volume of Growth Medium to inactivate Trypsin after 2-3 minutes incubation at 37C. Centrifuge cells at 900 rpm for 4 minutes and resuspend in growth medium. Cell should be passage or fed at least twice a week.Assay Protocol: Harvest cells from culture in growth medium and resuspend in assay medium. 2.2 Dispense 4000 cells/5 uL/well into 1536-well black/clear bottom plates using a Multidrop dispenser. After the cells were incubated at 37C for 5 hours, 23 nL of compounds dissolved in DMSO were transferred to the assay plate by a PinTool resulting in a 217-fold dilution. Incubate the plates for 16 hours at 37C, 5% CO2. Add 1 uL of 6X LiveBLAzer FRET B/G (CCF4-AM) Substrate Mixture to each well using a BioRAPTR dispenser and incubate the plates at room temperature for 2 hours. Measure fluorescence intensity at 460 and 530 nm emission and 405 nm excitation by an Envision detector. Data is expressed as the ratio of 460nm/530nm emissions. Add 4 uL of Cell-titer Glo to each well using BioRAPTR and incubate the plates at room temperature for 2 hours. Measure fluorescence intensity by a VewLux plate reader.
`C=Cc1ccccn1`: the result was inactive.

With `O=c1[nH]cnc2c1ncn2[C@@H]1O[C@H](CO)[C@@H](O)[C@H]1O`, the result was inactive.

`Nc1cccc([N+](=O)[O-])c1`: the outcome was inactive.

Take `Cl.Cl.N.N.[Cl-].[Cl-].[Pt+2]`: the result was inactive.

For `COc1ccc(CCC(=O)c2c(O)cc(O[C@@H]3O[C@H](CO)[C@@H](O)[C@H](O)[C@H]3O[C@@H]3O[C@@H](C)[C@H](O)[C@@H](O)[C@H]3O)cc2O)cc1O`, the result was inactive.

As for `COC(=O)C(C)(C)C`, the result was inactive.

Turning to `Cn1nnnc1SCC1=C(C(=O)O)N2C(=O)[C@@H](NC(=O)[C@H](O)c3ccccc3)[C@H]2SC1`, the outcome was inactive.

As to `CC1=C(/C=C/C(C)=C/C=C/C(C)=C/C=C/C=C(C)/C=C/C=C(C)/C=C/C2=C(C)C(=O)CCC2(C)C)C(C)(C)CCC1=O`, the result was inactive.

`O=C1OC(OC(=O)c2cccnc2Nc2cccc(C(F)(F)F)c2)c2ccccc21` (stereo not given): the outcome was inactive.

Turning to `Cc1c(N=C=O)cccc1N=C=O`, the result was inactive.

Consider `COc1cc2c(cc1OC)C(C(C(=O)N(CCc1ccc(OC)c(OC)c1OC)CCc1ccc(OC)c(OC)c1OC)c1ccccc1)=NCC2` (stereo not given), for which the outcome was inactive.

On to `CCCC(C)C`, for which the outcome was inactive.

On to `O=C1c2ccccc2C(=O)C1c1ccc(F)cc1`, for which the outcome was inactive.

As to `CC(C)OC(=O)C(C(=O)OC(C)C)=C1SC=CS1`, the outcome was inactive.

With `COc1cc2nc(N3CCN(C(=O)c4ccco4)CC3)nc(N)c2cc1OC`, the outcome was inactive.

What is called AC50 is the concentration at which the activity in the assay is half-maximal. For `[O-][n+]1ccccc1SSc1cccc[n+]1[O-]`, the AC50 was 9.52 µM (active).

Turning to `CN=C(NC#N)Nc1ccc(C2=NNC(=O)CC2C)cc1` (stereo not given), the result was inactive.

Turning to `CC(C)(O)CCC(C)(C)O`, the result was inactive.

In the case of `NS(=O)(=O)c1ccc(C(=O)O)cc1`, the outcome was inactive.

Turning to `O=[N+]([O-])c1cc(Cl)c(Cl)c(Cl)c1Cl`, the outcome was inactive.

Consider `C[C@H]1NCc2cc(-c3ccc4c(=O)c(C(=O)O)cn(C5CC5)c4c3OC(F)F)ccc21`, for which the result was inactive.

For the compound `CC(C)(O/N=C(\C(=O)N[C@@H]1C(=O)N2C(C(=O)[O-])=C(C[n+]3ccccc3)CS[C@H]12)c1csc(N)n1)C(=O)O`, the outcome was inactive.

For `CC1(C)Cc2cccc(N)c2O1`, the result was inactive.

As for `O=C1CCCc2ccccc21`, the result was inactive.

Consider `CCC(CO)(CO)CO`, for which the outcome was inactive.

Turning to `COC(=O)CS`, the outcome was inactive.

In the case of `C=CCSSSCC=C`, the AC50 was 8.68 µM (active).

As to `CC(=O)OCC[N+](C)(C)C`, the outcome was inactive.

`C#C[C@]1(O)CC[C@H]2[C@@H]3CCC4=CC(=O)CC[C@@H]4[C@H]3C(=C)C[C@@]21CC`: the result was inactive.

Consider `C=CC(=O)OCC1CCCO1` (stereo not given), for which the outcome was inactive.

Consider `Nc1ccc(C(=O)O)c(O)c1`, for which the result was inactive.

Regarding `CC(COc1ccccc1)NC(C)C(O)c1ccc(O)cc1` (stereo not given), the outcome was inactive.

For `CCCCCCCC/C=C\CCCCCCCC(N)=O`, the result was inactive.

As for `C1CSCCS1`, the outcome was inactive.

For the compound `O=C(NCCCN1CCOCC1)c1ccc(Cl)cc1`, the result was inactive.

As to `CN1CCN(C(c2ccccc2)c2ccccc2)CC1`, the result was inactive.

As for `CC1CCCC(=O)C1=O` (stereo not given), the outcome was inactive.

For the compound `O=C1OC(=O)C2CC=CCC12` (stereo not given), the result was inactive.

In the case of `CCCCOC(=O)CCS`, the outcome was inactive.

Regarding `Clc1ccc2nsnc2c1NC1=NCCN1`, the outcome was inactive.
